Data on 61 compounds can be found in PubChem BioAssay AID1510 (The Scripps Research Institute Molecular Screening Center, 2009).

The whole screen tested about 220,000 compounds, of which about 570 (0.26%) were called active. The sample holds actives, similar compounds and a random draw of the others, so the mix is not that of the screen. Values without a mark were called inactive. No stated cut-off is given here; in the data, active means inhibition above about 29%; inactive means the rest.

In general, inhibition refers to the change of the read-out against control, counted positive when it falls.

The target of the assay is Sphingosine 1-phosphate receptor 4 (Homo sapiens) (UniProt O95977). Kind of assay: S1P4 receptor antagonists, primary screen, cell-based (AID 1510).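 Further: 0% = wells stimulated with agonist and 100% = vehicle wells without agonist.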 The settings on record: S1P4-expressing cells, antagonist mode, reporter read-out; at 4.98 µM; stronger effect = higher value.
Sequence of Sphingosine 1-phosphate receptor 4 (Homo sapiens) (O95977 whole entry, looked up): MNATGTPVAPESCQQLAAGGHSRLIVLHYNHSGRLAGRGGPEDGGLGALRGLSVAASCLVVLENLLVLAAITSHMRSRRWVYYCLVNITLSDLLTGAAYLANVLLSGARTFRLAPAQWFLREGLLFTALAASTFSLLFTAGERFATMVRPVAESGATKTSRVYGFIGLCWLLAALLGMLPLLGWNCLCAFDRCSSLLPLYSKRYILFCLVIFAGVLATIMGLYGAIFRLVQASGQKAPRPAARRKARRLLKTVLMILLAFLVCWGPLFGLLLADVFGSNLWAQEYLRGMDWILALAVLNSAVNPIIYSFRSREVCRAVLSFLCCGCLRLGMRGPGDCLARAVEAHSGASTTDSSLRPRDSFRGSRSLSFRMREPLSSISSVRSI
Regarding `Cc1ccc(SC(CC(=O)c2ccc(C(C)(C)C)cc2)C(=O)O)cc1` (stereo unspecified), the inhibition was 26%. For the compound `O=C(CSc1nnnn1-c1ccc(O)cc1)c1ccc(F)cc1`, the inhibition was 6.46%. The value for `Cc1cc(=O)n2[nH]c(-c3sccc3-n3c(C)ccc3C)cc2n1` was -27%. Regarding `COc1ccc(CS(=O)/C(Cl)=C(/Cl)C(=O)Nc2ccc(OC)nc2)cc1` (stereo unspecified), the inhibition is 95.9% (active). As to `CC(C)c1ccc(Nc2ncccc2C#N)cc1`, the inhibition is -16.8%. To `COC(=O)c1ccc(S(=O)(=O)NCc2ccccc2)n1C` belongs -20.7%. For `O=C(CC(=O)Nc1ccc(Cl)c(Cl)c1)N/N=C/c1ccc(O)cc1`, the inhibition is -17.9%.

In the case of `CCCCCC1CCC(c2nnc(SCC(C)=O)o2)CC1` (stereo unspecified), the inhibition is -13.8%. With `Cc1ccc(COc2ccc(/C=N/NC(=O)CN3CCCCC3)cc2)cc1`, the inhibition was -8.97%.

Consider `COC(=O)CC1=NN(c2nc(C)cc(C)n2)C(=O)C1`, for which the inhibition was -14.2%. With `Cn1c(N)c(C(=O)COC(=O)c2cnc(Cl)c(Cl)c2)c(=O)n(C)c1=O`, the inhibition was -6.76%.

`CCn1cc(-c2cc(C(=O)O)on2)c(C)n1`: the inhibition was -15.2%. Take `O=C(COC(=O)c1cc([N+](=O)[O-])ccc1NCc1ccccc1)NC1CCCCC1`: the inhibition was -5.39%. `CC(=O)N1CCN(S(=O)(=O)c2c(F)cc(F)c(Cl)c2F)CC1`: the inhibition was 6.68%. For the compound `COc1ccc(CCCc2nnc(SCc3nc4ccccc4c(=O)[nH]3)n2C)cc1`, the inhibition is 3.12%. Regarding `O=C(Cc1ccc(-c2ccccc2)cc1)NC(c1ccccc1)c1ccccc1`, the inhibition is -5.23%.

For `CCC(C)(C)C1CCC(=NNC(=O)c2ccc(Br)o2)CC1` (stereo unspecified), the inhibition was -7.44%. To `Cc1ccc(C2CCN(C(=S)Nc3cccc(Cl)c3)C2)cc1` (stereo unspecified) belongs 3.99%; to `Cc1cc(C)n(-c2nnc(N3CCN(c4ccccc4)CC3)nn2)n1`, 9.76%; to `O=C(NCCOCc1ccc(Cl)cc1)c1ncn[nH]1`, -4.23%.

Regarding `O=C(O)CCC(=O)Nc1nc2ccc([N+](=O)[O-])cc2s1`, the inhibition was -2.95%. `Cc1coc2c(O)cc3c(c12)OC1(N2CCCCC2)C(=O)NCCCC31` (stereo unspecified): the inhibition is 9.33%. For the compound `CCc1c(C)nc2cc(-c3cccs3)[nH]n2c1=O`, the inhibition was 48.1% (active). Take `O=C(NC(Nc1nc2ccc([N+](=O)[O-])cc2s1)(C(F)(F)F)C(F)(F)F)c1ccccc1`: the inhibition is 41.2% (active).

Consider `O=C(Nc1ccccc1)c1nnsc1S(=O)(=O)c1ccc(Cl)cc1`, for which the inhibition was 93.8% (active). For the compound `CCc1c(C)nc2cc(C)[nH]n2c1=O`, the inhibition was 5.94%. Take `COCC(=O)Nc1cc(C(=O)OC)cc(C(=O)OC)c1`: the inhibition was -10.1%.

Turning to `CC(=O)c1c(-c2ccccc2)c2ccccc2[nH]c1=O`, the inhibition is -27.5%. As for `NC(=O)COC(=O)c1cc(S(=O)(=O)N2CCN(c3ccccc3)CC2)ccc1Cl`, the inhibition was -4.86%.

On to `CC(=O)Nc1ccc(S(=O)(=O)Nc2nccc(/C=C/c3ccccc3F)n2)cc1`, for which the inhibition was -21.4%.

Regarding `COc1ccc(NC(=O)/C(Cl)=C(/Cl)S(=O)Cc2ccc(C)cc2)cn1` (stereo unspecified), the inhibition is 59.5% (active).

As for `O=C1c2cccc3cc(Br)cc(c23)C(=O)N1Nc1ccccc1`, the inhibition is -15.2%. On to `O=C(Nc1ccc(F)cc1)N1CCN(c2ccc(F)cc2)CC1`, for which the inhibition was -44%. To `COc1ccc2c(c1OC)C(=O)OC2Nc1nc(-c2ccccc2)cs1` (stereo unspecified) belongs 22.8%; to `Nc1nonc1-c1nc2ccccc2n1Cc1ccc(F)cc1`, 38.9% (active). On to `COc1ccc(NC(=O)c2cn(-c3ccccc3)nc2SC)cc1`, for which the inhibition is -1.4%. Take `COc1ccccc1CNC(=O)Cn1c(=O)oc2cc(Cl)ccc21`: the inhibition was 0.8%.

Consider `CCOc1ccc(NS(=O)(=O)c2ccc(C)c(C(N)=O)c2)cc1`, for which the inhibition was -13.9%.

For `S=C(NCC1CCCO1)N1CCN(c2ccc(Cl)c(Cl)c2)CC1` (stereo unspecified), the inhibition is 4.85%. As for `CCOc1ccc(C(CCc2ccccc2)NC(=O)c2ccc(OC)c(OC)c2)cc1OCC` (stereo unspecified), the inhibition was 0.03%. To `O=C(Nc1ccc(F)cc1F)N1CCCN(CCOc2ccccc2)CC1` belongs 6.19%; to `Cc1cccc(C(=O)Nc2ccccc2C(=O)NCc2cccnc2)c1`, -7.4%; to `C/C(=N/O)c1ccc(N2C(=O)C3C4C=CC(C3C2=O)C2C3C(=O)N(c5ccc(/C(C)=N/O)cc5)C(=O)C3C42)cc1` (stereo unspecified), -4.36%.

As for `O=C(/C=C/c1ccc(Cl)c([N+](=O)[O-])c1)c1cccnc1`, the inhibition is 2.24%.

Turning to `CCN(CCNC(=O)C1=C(C)C(=O)OC12CCC(C)CC2)c1ccccc1` (stereo unspecified), the inhibition is 7.01%. The value for `C/C(=N\Nc1ccc([N+](=O)[O-])cc1)c1ccc(-n2nncc2C(C)(C)C)cc1` was -11.5%. `O=S1(=O)CCC(NC(=S)SCc2ccccc2Br)C1` (stereo unspecified): the inhibition was -3.75%. Turning to `Nc1c(C(=O)O)cnn1-c1ccccc1`, the inhibition was -7.33%. For `CSc1cccc(NC(=O)C2CCCN2S(=O)(=O)c2ccc3c(c2)CCC(=O)N3)c1` (stereo unspecified), the inhibition was -15%. As to `CCOC(=O)Cc1ncccc1C(=O)Nc1ccc(OC(F)(F)F)cc1`, the inhibition is -25.3%. On to `Cc1cc(C(C)(C)C)oc1C(=O)N(CC(=O)NC1CCCC1)Cc1ccc(Cl)cc1`, for which the inhibition is -6.52%.

Regarding `Cc1nn(CC#N)c(=O)n1N(C)c1ncc(C(F)(F)F)cc1Cl`, the inhibition is -4.17%. On to `CCc1nnc(NC(=O)CCN(c2ccc(C)cc2)S(=O)(=O)c2ccccc2)s1`, for which the inhibition is -0.25%. As to `Cc1ccc2c(c1)C1CN(C)CCC1N2C(=S)Nc1ccc(Cl)cc1Cl` (stereo unspecified), the inhibition was -21%. For the compound `O=C(Nc1ccc(Cl)cc1)Nc1ccc(C(=O)N2CCOCC2)cc1`, the inhibition was 6.4%.

For `CC(C)c1ccc(N2CCN(C(=O)c3ccccc3NC(=O)/C=C(\C(=O)O)c3ccccc3)CC2)cc1`, the inhibition was 96% (active). To `O=C(/C=C/c1ccc(Cl)cc1Cl)NCc1ccco1` belongs 3.88%; to `CN(C)c1ccc(/C=C/C(=O)c2ccc(O)cc2)cc1[N+](=O)[O-]`, 6.74%.

On to `O=C(CN1CCCCC1)Nc1ccccc1Cl`, for which the inhibition is -3.07%. The value for `Cc1nc2cc3c(cc2s1)OCO3` was -20.6%; that for `CN(C)C(=O)CSc1n[nH]c(-c2ccco2)n1` was -22.7%.
